PAFAH1B3 FP inh: inhibitors of human PAFAH1B3; Q15102; recombinant PAFAH1B3, FP-rhodamine probe, fluorescence polarization; inhibition, % at 3.39 µM; 0.28% of 340,000 active;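 active = inhibition above the screen-wide average of all tested compounds plus 3 SD, cut at about 25% in these data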;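 also: 0% = enzyme with DMSO only and 100% = wells lacking PAFAH1B3 protein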
PAFAH2 FP inh: PAFAH2 (human) inhibition | Q99487 | recombinant PAFAH2, FP-rhodamine activity probe, fluorescence polarization | inhibition, % at 3.39 µM | 0.99% of 340,000 active | AID 492956;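 active = inhibition above the mean over all tested compounds plus 3 SD, cut at about 30% in these data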;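 also: inhibitors block probe labeling of enzyme so polarization drops; 0% = enzyme with DMSO and 100% = wells lacking PAFAH2 protein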
pPAFAH inh: inhibitors of human plasma PAF acetylhydrolase (pPAFAH). Q13093. recombinant pPAFAH, FP-rhodamine probe fluorescence polarization. inhibition, % at 3.39 µM. 1.5% of 330,000 active. AID 463082;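 active = inhibition above the mean inhibition across the screen plus 3 SD, cut at about 25% in these data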;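 also: inhibitors block binding of the rhodamine activity-based probe so polarization drops; 0% = enzyme with DMSO and 100% = wells lacking pPAFAH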
DSG3 Ab inh: blocks pemphigus antibody binding to human desmoglein-3; P32926; DSG3-coupled beads, scFv-anti-DSG3-GFP binding, flow cytometry; stronger effect = lower value; binding (percent of control), % at 10 µM; 0.48% of 310,000 active;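 active = binding more than 3 SD below its plate's average and above zero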;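 also: hits lower antibody fragment binding to DSG3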
Target sequence (P32926 whole entry, looked up, the tested form may be a part): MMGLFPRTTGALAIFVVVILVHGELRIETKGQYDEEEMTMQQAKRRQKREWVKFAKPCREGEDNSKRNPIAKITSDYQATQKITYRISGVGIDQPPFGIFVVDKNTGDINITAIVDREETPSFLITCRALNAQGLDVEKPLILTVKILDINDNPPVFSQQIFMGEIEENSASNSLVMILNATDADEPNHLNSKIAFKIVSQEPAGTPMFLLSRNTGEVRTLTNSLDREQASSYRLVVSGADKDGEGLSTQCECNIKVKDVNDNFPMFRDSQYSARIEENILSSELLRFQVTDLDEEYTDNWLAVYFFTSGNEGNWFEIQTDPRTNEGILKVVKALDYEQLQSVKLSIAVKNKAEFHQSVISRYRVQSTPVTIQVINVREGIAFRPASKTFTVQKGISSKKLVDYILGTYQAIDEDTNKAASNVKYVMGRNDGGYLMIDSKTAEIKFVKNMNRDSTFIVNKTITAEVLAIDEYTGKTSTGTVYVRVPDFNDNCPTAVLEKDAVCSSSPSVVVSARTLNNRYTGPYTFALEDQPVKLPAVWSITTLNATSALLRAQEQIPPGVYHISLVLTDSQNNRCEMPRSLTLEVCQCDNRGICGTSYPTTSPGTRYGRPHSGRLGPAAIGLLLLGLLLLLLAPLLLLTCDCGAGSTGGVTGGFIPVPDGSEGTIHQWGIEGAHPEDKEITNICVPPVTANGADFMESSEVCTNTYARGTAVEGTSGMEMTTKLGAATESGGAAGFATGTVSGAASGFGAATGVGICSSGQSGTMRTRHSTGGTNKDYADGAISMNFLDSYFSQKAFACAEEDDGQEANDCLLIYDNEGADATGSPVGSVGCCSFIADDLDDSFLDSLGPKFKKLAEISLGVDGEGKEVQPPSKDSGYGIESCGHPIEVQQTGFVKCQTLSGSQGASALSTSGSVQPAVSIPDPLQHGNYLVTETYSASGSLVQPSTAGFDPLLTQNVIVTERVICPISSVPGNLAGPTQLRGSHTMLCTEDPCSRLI
PfM18AAP inh-1: PfM18AAP enzyme inhibition | 1.2% of 290,000 active | inhibition, % at 7.35 µM | AID 1822 | recombinant PfM18AAP, H-Glu-NHMec fluorogenic cleavage;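 active = inhibition above the campaign mean inhibition over all tested compounds plus 3 SD, cut at about 28% in these data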;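 also: 0% = plate median of test compound wells and 100% = 2 mM ZnCl2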
PAFAH1B2 FP inh: PAFAH1B2 (human) inhibition; P68402; recombinant PAFAH1B2, FP-rhodamine activity probe, fluorescence polarization; inhibition, % at 3.39 µM; 1.2% of 340,000 active;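 active = inhibition above the mean of all tested compounds plus 3 SD, cut at about 24% in these data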;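 also: 0% = enzyme with DMSO and 100% = wells lacking PAFAH1B2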
PfM18AAP inh-2: confirmation of Plasmodium falciparum M18 aspartyl aminopeptidase inhibitors; shares compounds with PfM18AAP inh-1; recombinant PfM18AAP, H-Glu-NHMec fluorogenic cleavage; inhibition, % at 7.35 µM; 28% of 2,400 active;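 active = mean inhibition over replicate wells above the hit cutoff set for the earlier primary screen, cut at about 29% in these data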;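 also: 0% = median of test compound wells and 100% = 2 mM ZnCl2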
CTSL1 confirm: Cathepsin L (human) inhibition, confirmation | purified cathepsin L1, Z-Leu-Arg-MCA fluorescence | inhibition, % at 5.96 µM | shares compounds with PfM18AAP inh-1 | 2,400 tested, under 10 active | AID 2178;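 active = average inhibition across replicates above the hit cutoff set in the earlier primary screen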;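 also: 0% = median of test compound wells and 100% = Z-Phe-Ala-diazomethylketone 1 µM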
Starred values were filed as active, the others as inactive; ? = inconclusive; . = no result given. Sampled rows, rich in hits. Any-hit rate of the full collection: about 3.8%.

SMILES | PAFAH1B3 FP inh | PAFAH2 FP inh | pPAFAH inh | DSG3 Ab inh | PfM18AAP inh-1 | PAFAH1B2 FP inh | PfM18AAP inh-2 | CTSL1 confirm
Cc1cc(/C=N/NC(=O)CC#N)c(C)n1-c1ccc([N+](=O)[O-])cc1 | 10 | 9 | 6 | 123 | 34* | 0 | -50 | -7
CCc1ccc(NC(=S)Nn2cnnc2)cc1 | 7 | 2 | 4 | 102 | 76* | 2 | 64* | 1
CN(c1ccc(O)cc1)c1nc(-c2cccs2)cs1 | 8 | 4 | 8 | 101 | 39* | -3 | -5 | 1
COc1ccc(C(=O)COC(=O)c2ccc(N(C)C)cc2)cc1 | -1 | 5 | 6 | 118 | -5 | -2 | . | .
Cc1ccc(S(=O)(=O)Nc2nc(C)cc(NN)n2)cc1 | 2 | 6 | 0 | 104 | 40* | 2 | 29* | -1
CCOC(=O)c1cc(-c2ccc(OC)cc2)n(CCC(=O)NC2CCN(Cc3ccccc3)CC2)c1C | 4 | -7 | 16 | 116 | -3 | -1 | . | .
Oc1ccccc1N=Cc1c(O)ccc2ccccc12 | 22 | 21 | . | 105 | 31* | 0 | -5 | 3
COC(=O)Cn1ccnc1[N+](=O)[O-] | . | . | . | 102 | . | . | . | .
O=C(NCCc1ccc(Cl)cc1)C1CCC(=O)N(C2CCCCCC2)C1 (centres undefined) | 5 | 3 | 2 | . | 5 | 3 | . | .
COc1cccc(-n2cc(-c3ccc(F)cc3)[nH]c2=S)c1 | 9 | 0 | 3 | 94 | 41* | 0 | 26 | 0
CCC1CCCCN1CCCNC(=O)c1ccc2c(c1)NC(=O)CN2C (centres undefined) | 7 | 2 | 0 | ? | 32* | 5 | -13 | 5
O=C(NNc1ccccc1[N+](=O)[O-])Nc1ccc(F)cc1 | 1 | -1 | 3 | 95 | 38* | 4 | 1 | 4
Cc1ccc(/C=N/n2c(COc3ccccc3)n[nH]c2=S)cc1 | 6 | -3 | 3 | 100 | 17 | 10 | . | .
COc1ccccc1NS(=O)(=O)c1cc(NC(=S)NCCN2CCOCC2)ccc1N1CCOCC1 | 1 | 9 | 4 | 122 | 38* | 0 | 12 | 1
CC(C)CN1C(=O)C(=O)N(CC(=O)NCCCc2ccccc2)C1=O | . | . | . | 100 | . | . | . | .
COc1ccc(/C=C/C(=O)Nc2cc(C(F)(F)F)ccc2Cl)cc1OC | -9 | -7 | -3 | 84 | 2 | 1 | . | .
CC1(C)CC(=O)C=C(c2n[nH]nc2C2=CCCCC2)C1 | . | . | . | 108 | . | . | . | .
CSc1ncccc1C(=O)OCC(=O)c1cccs1 | 7 | -1 | 3 | 102 | 3 | -1 | . | .
c1ccc(CN2CCC3(CC2)Nc2ccccc2S3)cc1 | 2 | 7 | 9 | 116 | 34* | 5 | -55 | 5
O=C(Nc1ccccc1N1CCCC1)c1ccc([N+](=O)[O-])cc1Cl | -5 | 1 | 0 | 97 | -11 | -3 | . | .
CN(/N=C\c1ccc(O)c(O)c1)c1nc(-c2ccccc2)cc(-c2ccccc2)n1 | -12 | -12 | 23 | 54* | 50* | 7 | 24 | -3
Cc1cc(C)nc(SC/C=C/c2ccccc2)n1 | 7 | -2 | 5 | 96 | 34* | 10 | -17 | -1
Oc1ccc(/C=N/n2cc(-c3ccccc3)[nH]c2=S)cc1 | 3 | 1 | -1 | 99 | 61* | 2 | 41* | 4
Cc1cc(C)c2c(n1)SCC(=O)N2CC(=O)Nc1ccc(F)cc1 | 7 | -1 | 9 | 108 | 4 | 1 | . | .
O=C(C1=C(O)C(=O)N(CCN2CCOCC2)C1c1ccc([N+](=O)[O-])cc1)c1cc2ccccc2o1 (centres undefined) | 5 | 9 | 5 | 109 | 34* | 8 | -36 | -1
SMILES | PAFAH1B3 FP inh | PAFAH2 FP inh | pPAFAH inh | DSG3 Ab inh | PfM18AAP inh-1 | PAFAH1B2 FP inh | PfM18AAP inh-2 | CTSL1 confirm
N#CC(c1nc2ccccc2nc1OCCO)S(=O)(=O)c1ccccc1 (centres undefined) | 7 | 2 | 11 | 96 | -5 | 5 | . | .
O=C(NC(=S)Nn1cnnc1)c1ccc(F)cc1Cl | 2 | -4 | 3 | 99 | 78* | 0 | 55* | -3
Nc1nnc(CC(=O)N/N=C/c2cc([N+](=O)[O-])cc(Br)c2O)s1 | 19 | 26 | 28* | 97 | 37* | 25* | 1 | 3
CCCCNC(=S)N(CCCO)Cc1cc2cc3c(cc2[nH]c1=O)OCO3 | . | . | . | 98 | . | . | . | .
O=C(NC(=S)Nn1cnnc1)c1ccccc1Cl | 3 | 3 | 3 | 97 | 83* | 0 | 52* | -7
COc1ccccc1NC(=O)N1CCC(c2nc3ccccc3o2)CC1 | 0 | -3 | 0 | 104 | 5 | 3 | . | .
O=C(NNC(=O)C1CCN(S(=O)(=O)c2c(Cl)cccc2Cl)CC1)c1ccccc1O | 11 | 15 | 15 | 103 | . | -2 | . | .
COc1cc(/C=N/NC(=O)CC#N)cc(Br)c1O | 7 | 4 | 2 | 102 | 57* | 5 | -15 | 0
CSc1ccc(C(=S)N2CCN(CCO)CC2)cc1 | -1 | -6 | -2 | 93 | 33* | -1 | 7 | 0
Cc1nc2ccccc2n1Cc1n[nH]c(=S)n1-c1ccc(Cl)cc1 | -4 | 2 | 3 | 98 | 39* | 6 | -3 | 0
COc1ccc(NC(=S)Nn2cnnc2)cc1OC | 5 | -2 | 2 | 100 | 79* | 0 | 76* | 0
NS(=O)(=O)c1ccc(CCNC(=O)CNC(=O)c2ccc(Oc3ccccc3)cc2)cc1 | 4 | 4 | 7 | 106 | 6 | 4 | . | .
COc1ccc(OCC(=O)O/N=C(\N)c2ccc(OC)cc2)cc1 | 10 | 1 | -3 | 103 | -11 | 10 | . | .
Clc1ccccc1OCCCCn1ccnc1 | -2 | 8 | -3 | 99 | 2 | 1 | . | .
O=C(Cn1cnc2ccc(Cl)cc2c1=O)NC1CCS(=O)(=O)C1 (centres undefined) | -1 | -10 | . | 81 | . | -3 | . | .
COc1ccc(Oc2coc3cc(OC(=O)c4cccs4)ccc3c2=O)cc1 | 3 | 7 | 1 | 102 | 7 | 6 | . | .
NS(=O)(=O)c1ccc(NNC(=O)c2sccc2Cl)cc1 | 8 | 7 | 3 | 117 | 52* | 4 | 28 | -8

Screening results as filed in PubChem BioAssay.
